The nature of assay [1]: qHTS assay to identify small molecule antagonists of the thyroid receptor (TR) signaling pathway - cell viability counter screen (AID 743064). Note: nearly all actives have a fitted effect of over 50% in size. Note: potency is the fitted concentration of half-maximal effect. An outline of the steps:
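Fluorescence from CellTiter-Fluor, added after 23.5 h exposure at 37 °C, reported viability of GH3.TRE-Luc cells co-treated with compound and 1 nM T3. Measured in the same wells as the luciferase TR readout.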
A general note: Quantitative high-throughput screening tests each substance at several concentrations.

A short description of assay [2]: qHTS assay to identify small molecule antagonists of the thyroid receptor (TR) signaling pathway (AID 743065). Note: nearly all actives have a fitted effect of over 55% in size. Note: potency is the fitted concentration of half-maximal effect. An outline of the steps: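 GH3.TRE-Luc rat pituitary cells carrying two TR response elements driving luciferase were plated for 4 h, given compound plus 1 nM T3 (final), and incubated 23.5 h at 37 C. ONE-Glo luminescence measured reporter inhibition; CellTiter-Fluor fluorescence tracked cytotoxicity.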

The subject of assay [3] is thyroid hormone receptor (rat, GH3 cells). The assay is described as follows: qHTS assay to identify small molecule agonists of the thyroid receptor (TR) signaling pathway (AID 743066; calls by dose curve).
Assay [4] can be described thus: qHTS assay to identify small molecule antagonists of the estrogen receptor alpha (ER-alpha) signaling pathway - cell viability counter screen (AID 743074; calls by dose curve;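 note: HEK293 cells carrying ER-alpha-UAS-bla reporter stimulated with 17beta-estradiol; nearly all actives have a fitted effect of over 45% in size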; note: potency is the fitted concentration of half-maximal effect).
Assay [5] can be described thus: qHTS assay to identify small molecule antagonists of the estrogen receptor alpha (ER-alpha) signaling pathway using the BG1 cell line - cell viability counter screen (AID 743081).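 Note: compound given together with 17beta-estradiol as the ER stimulus; nearly all actives have a fitted effect of over 45% in size.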 Note: potency is the fitted concentration of half-maximal effect.
Assay [6] concerns the target Aromatase (Homo sapiens) (UniProt P11511). Kind of assay: qHTS assay to identify aromatase inhibitors (AID 743083). Note: nearly all actives have a fitted effect of over 55% in size. Note: potency is the fitted concentration of half-maximal effect.
Assay [7] has as its target Estrogen receptor (Homo sapiens) (UniProt P03372). Kind of assay: qHTS assay to identify small molecule antagonists of the estrogen receptor alpha (ER-alpha) signaling pathway (AID 743069; active = well fitted curve in the direction sought with a large enough effect in the signal ratio in the repeat runs, not every such curve was filed as active; inconclusive = weak or mixed curves, or effect the other way; inactive = no such curve, though single readings can be large or run the other way; the % refers to the signal ratio; note: potency is the fitted concentration of half-maximal effect). An outline of the steps:
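A 17beta-estradiol challenge was applied right after compound transfer to ER-alpha-UAS-bla HEK293 cells previously kept in charcoal-stripped serum. Plates stood 18 hr at 37C and 5% CO2; fluorescence was read following 2 hr FRET substrate loading at room temperature.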

For assay [8] the target is unchanged. The assay is described as follows: qHTS assay to identify small molecule agonists of the estrogen receptor alpha (ER-alpha) signaling pathway (AID 743075; calls by dose curve;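 note: HEK293 GripTite cells with ER-alpha and UAS-driven beta-lactamase reporter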; note: potency is the fitted concentration of half-maximal effect).
For assay [9] the target is unchanged. Kind of assay: qHTS assay to identify small molecule agonists of the estrogen receptor alpha (ER-alpha) signaling pathway using the BG1 cell line (AID 743079). Note: nearly all actives have a fitted effect of over 20% in size. Note: potency is the fitted concentration of half-maximal effect. The note with it: BG1Luc4E2 cells, ERE-luciferase agonist, 22 h; activation: at 70.3 µM (top of the series).
The nature of assay [10]: qHTS assay to identify small molecule antagonists of the estrogen receptor alpha (ER-alpha) signaling pathway using the BG1 cell line (AID 743080; calls by dose curve;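 note: BG1 cells stimulated with 17beta-estradiol alongside compound; nearly all actives have a fitted effect of over 25% in size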; note: potency is the fitted concentration of half-maximal effect). An outline of the steps:
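Luminescence from a 4×ERE-luciferase reporter in BG1-Luc-4E2 cells served as read-out. Cells, pre-cultured 5 days in stripped-serum phenol-red-free medium, were exposed to compound with 17beta-estradiol co-stimulation for 21.5 h at 37 C.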

“And” between values parts separate entries of the source, which are not always exact repeats. Equal values may be shown once. A number with no mark means an inactive call. The source made the active and inactive calls. Unless noted, calls come from the whole dose curve; as a rule, active = well fitted curve in the direction sought with a large enough effect in the repeat runs; inconclusive = weak or mixed curves; inactive = no such curve, though single readings can be large; an effect the other way counts as inactive or inconclusive.
% is set by controls: 0 for no effect and ±100 for the full control effect.

Estrogen receptor (Homo sapiens), sequence (P03372 whole entry, looked up): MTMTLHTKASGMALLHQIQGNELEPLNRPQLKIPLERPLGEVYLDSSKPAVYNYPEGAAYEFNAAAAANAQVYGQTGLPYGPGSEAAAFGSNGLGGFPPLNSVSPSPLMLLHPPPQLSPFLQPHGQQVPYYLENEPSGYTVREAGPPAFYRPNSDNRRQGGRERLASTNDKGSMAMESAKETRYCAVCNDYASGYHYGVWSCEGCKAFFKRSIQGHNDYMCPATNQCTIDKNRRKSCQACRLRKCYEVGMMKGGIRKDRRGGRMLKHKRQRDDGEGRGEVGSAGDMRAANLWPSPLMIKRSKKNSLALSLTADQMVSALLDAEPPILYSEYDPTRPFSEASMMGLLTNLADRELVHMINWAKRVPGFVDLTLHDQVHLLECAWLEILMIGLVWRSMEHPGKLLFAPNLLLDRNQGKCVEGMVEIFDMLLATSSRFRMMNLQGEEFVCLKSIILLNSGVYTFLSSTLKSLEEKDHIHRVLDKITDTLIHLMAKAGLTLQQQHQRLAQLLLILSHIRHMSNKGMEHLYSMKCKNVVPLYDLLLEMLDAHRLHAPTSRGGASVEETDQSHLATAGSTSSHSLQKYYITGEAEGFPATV
Aromatase (Homo sapiens), sequence (P11511 whole entry, looked up): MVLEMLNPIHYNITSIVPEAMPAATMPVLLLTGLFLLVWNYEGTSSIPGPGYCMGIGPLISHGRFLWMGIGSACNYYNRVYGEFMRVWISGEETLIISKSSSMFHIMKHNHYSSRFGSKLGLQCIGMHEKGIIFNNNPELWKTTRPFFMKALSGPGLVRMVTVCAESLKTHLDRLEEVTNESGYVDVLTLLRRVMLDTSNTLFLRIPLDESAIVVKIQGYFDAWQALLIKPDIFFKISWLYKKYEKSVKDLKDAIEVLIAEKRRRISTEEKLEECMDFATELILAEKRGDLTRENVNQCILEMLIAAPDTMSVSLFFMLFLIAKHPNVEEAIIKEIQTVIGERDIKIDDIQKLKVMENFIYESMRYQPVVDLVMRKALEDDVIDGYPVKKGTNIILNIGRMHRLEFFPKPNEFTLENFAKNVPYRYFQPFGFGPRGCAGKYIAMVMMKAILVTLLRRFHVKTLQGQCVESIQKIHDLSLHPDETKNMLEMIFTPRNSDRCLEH

In the case of `CCC(C)Br` (stereo not drawn), the Potency result in assay [1], in assay [2], in assay [3], in assay [4], in assay [5] and in assay [6] was “inactive” throughout.

For the compound `CCCCCON=O`, the Potency entry in assay [1], in assay [2], in [3], in [5] and in assay [6] was “inactive” in each case.

Regarding `CC(=O)[O][Pb]([c]1ccccc1)([c]1ccccc1)[c]1ccccc1`, the Potency was 0.686 µM (active) in assay [1]; 0.077 µM (active) in [2]; 54.9 µM [cytotoxic] (active) in assay [7]; 6.92 µM (active) in assay [4]; 49 µM [inconclusive] (active) in assay [8]; 10.9 µM (active) in assay [5]. In addition, the Potency in assay [6] is 0.193 µM (active).

`CC(O)C(=O)[O][Hg][c]1ccccc1` (stereo not drawn): the Potency in [1] is 0.686 µM (active); in assay [2], 0.344 µM (active); in assay [4], 5.49 µM (active); in [8], 0.692 µM [fluorescent] (active); in assay [5], 3.06 µM (active); in assay [6], 0.969 µM (active).

Regarding `CC[C@]1(O)CC[C@H]2[C@@H]3CCC4=CCCC[C@@H]4[C@H]3CC[C@@]21C`, the Potency entry in [1], in assay [4], in assay [10] and in assay [5] was “inactive” each time. Further, the Potency in [2] was 8.41 µM (active); in assay [8], 0.0005 µM [inconclusive] (active). Besides, the activation in [9] is 5.41% (active).

With `CCCCON=O`, the Potency entry in assay [1], in [2], in [3], in assay [4], in assay [5] and in assay [6] was “inactive” in each case.

Turning to `CCCCn1cc[n+](C)c1` (tested in a mixture with another compound), the Potency result in assay [1], in [2], in [3], in assay [4], in assay [5] and in assay [6] was “inactive” in each case.

In the case of `CCOP(=O)(OCC)Oc1cc(C)nc(C(C)C)n1`, the Potency entry in assay [1], in assay [2], in assay [3], in assay [4], in assay [5] and in [6] was “inactive” in each case.

`O=C1C2(Cl)C3(Cl)C4(Cl)C(Cl)(Cl)C5(Cl)C3(Cl)C1(Cl)C5(Cl)C24Cl` (stereo not drawn): the Potency in [1] was 9.53 µM (active) and 13.1 µM (active); in [2], 9.53 µM (active) and 11.7 µM (active); in assay [4], 54 µM (active); in assay [6], 26.9 µM (active) and 52.2 µM (active). Moreover, the Potency result in assay [3] and in assay [5] was “inactive” each time.

Turning to `NC(=O)C(Cl)Cl`, the Potency result in [1], in [2], in [3], in assay [4], in [5] and in assay [6] was “inactive” throughout.

For the compound `CCCC[N+]1(C)CCCC1` (tested in a mixture with another compound), the Potency entry in [1], in assay [2], in assay [3], in assay [4], in [5] and in assay [6] was “inactive” throughout.

As for `C#CC1(O)CCCCC1`, the Potency entry in [1], in [2], in assay [3], in assay [4], in assay [5] and in assay [6] was “inactive” throughout.

`CCOP(=O)(OCC)Oc1nc(Cl)c(Cl)cc1Cl`: the Potency is 60.8 µM (active) in [1]; 24.2 µM (active) in assay [2]; 12.2 µM [inconclusive] (active) in assay [8]; 48.3 µM (active) in assay [10]; 27.1 µM (active) in assay [6]. In addition, the Potency result in [3] and in assay [5] was “inactive” each time.

On to `O=C(Nc1ccc(F)cc1F)c1cccnc1Oc1cccc(C(F)(F)F)c1`, for which the Potency result in [1], in assay [2], in assay [3], in assay [4], in [5] and in [6] was “inactive” each time.

Regarding `[Cl-].[Cl-].[Sn+2]`, the Potency result in [1], in assay [2], in assay [3], in assay [4] and in assay [6] was “inactive” in each case.

For the compound `CCC[CH2][Sn]([CH2]CCC)([CH2]CCC)[CH2]CCC`, the Potency in [1] is 30.6 µM (active); in assay [2], 19.3 µM (active). Moreover, the Potency result in [6] was “inactive”.

For `CCC[CH2][Sn]([CH2]CCC)([CH2]CCC)[O][Sn]([CH2]CCC)([CH2]CCC)[CH2]CCC`, the activity change, negative = cytotoxic in assay [1] is 15.8% [at 8.44 µM]. Moreover, the activity, negative = inhibition in assay [2] was 7.29% [at 8.44 µM]. Also, the Potency is 0.852 µM (active) in assay [4] and 2.67 µM (active) in assay [6].

As for `Cc1ccc(C)c2ccccc12`, the Potency entry in assay [1], in assay [2], in assay [3], in assay [4], in assay [5] and in [6] was “inactive” throughout.

`COc1ccc2c(c1OC)C(=O)O[C@@H]2[C@H]1c2cc3c(cc2CCN1C)OCO3`: in [1], the Potency is 6.79 µM (active). Moreover, the Potency result in assay [2], in assay [3], in assay [4] and in [6] was “inactive” in each case.

For `COP(=O)(OC)Oc1ccc([N+](=O)[O-])cc1`, the Potency entry in [1], in [2], in assay [3], in assay [8], in [9] and in assay [10] was “inactive” in each case. Also, in assay [5], the Potency entry was “inactive”. Also, the Potency in [6] is 34.4 µM (active).

For the compound `O=C(NC(=O)c1ccccc1Cl)Nc1ccc(OC(F)(F)F)cc1`, the Potency result in [1], in [2], in [3], in assay [4], in assay [5] and in assay [6] was “inactive” in each case.

Turning to `O=Cc1ccccc1`, the Potency entry in [1], in [2], in assay [3], in assay [4] and in assay [5] was “inactive” in each case.

Regarding `CNN`, the Potency entry in assay [1], in assay [2], in [3], in assay [4], in assay [5] and in assay [6] was “inactive” in each case.

For `CN(C)CCc1c[nH]c2ccccc12`, the Potency result in [1], in assay [2], in assay [3], in assay [4] and in assay [5] was “inactive” throughout.

For `Cc1ccccc1OP(=O)(Oc1ccccc1C)Oc1ccccc1C`, the Potency is 54.7 µM (active) in assay [1], 54.7 µM (active) in assay [2] and 3.87 µM (active) in assay [9]. The Potency result in [8], in assay [10] and in assay [5] was “inactive” throughout.

Regarding `N#Cc1sc2c(=O)c3ccccc3c(=O)c=2sc1C#N`, the Potency in assay [1] was 24.3 µM (active); in [2] it was 24.3 µM (active); in assay [4], 54.9 µM (active); in assay [5], 27.3 µM (active); in assay [6], 2.17 µM (active). Moreover, the Potency entry in [3] is “inactive”.

For `CO/N=C(\C(=O)OC)c1ccccc1CO/N=C(\C)c1cccc(C(F)(F)F)c1`, the Potency in assay [1] was 34.4 µM (active); in assay [2], 0.969 µM (active); in assay [6], 61.1 µM (active). Moreover, the Potency entry in [3] was “inactive”.

`C1=CCC=C1`: the Potency entry in [1], in assay [2], in assay [3], in [4] and in assay [5] was “inactive” throughout.

As to `[Cl][Hg][c]1ccccc1`, the Potency in [1] was 0.243 µM (active); in [2], 0.0863 µM (active); in assay [4], 12.3 µM (active); in assay [8], 4.36 µM [fluorescent] (active); in [5], 30.6 µM (active); in assay [6] it was 1.37 µM (active).

With `CC(C)=CC1C(C(=O)OC(C#N)c2cccc(Oc3ccccc3)c2)C1(C)C` (stereo not drawn), the Potency result in assay [1], in assay [3], in assay [5] and in assay [6] was “inactive” in each case.

For `CC(C)[C@@H](Nc1ccc(C(F)(F)F)cc1Cl)C(=O)OC(C#N)c1cccc(Oc2ccccc2)c1` (stereo partly drawn), the Potency result in assay [1], in assay [3], in assay [7], in assay [4], in [9] and in assay [10] was “inactive” throughout. Further, the Potency result in assay [5] and in assay [6] was “inactive” each time.

Turning to `CCOP(=S)(OCC)Oc1cc(C)nc(N(CC)CC)n1`, the Potency entry in assay [1], in assay [3], in assay [8] and in assay [5] was “inactive” throughout. The Potency in assay [10] is 34.4 µM (active).

The values are drawn from PubChem BioAssay (Tox21).
